# Inconclusive results are not listed. Activity calls are given as the source filed them. Calls come from the whole dose curve; as a rule, active = well fitted cell-killing curve with a large enough effect; inconclusive = small, poorly fitted or top-dose-only effect; inactive = no such curve, though single readings can be large or run the other way.
# Assay: qHTS of pediatric cancer cell lines to identify multiple opportunities for drug repurposing: Primary screen for NB-EBc1 cells (AID 1347095)
# Settings: NB-EBc1 neuroblastoma viability, CellTiter-Glo luminescence, 48 h; series mostly up to 46 µM
# From the text: Drug repurposing or repositioning has been offered as a strategy for drug development in oncology programs. This approach has special potential for childhood cancers and other rare or orphan diseases, where the expected return on new drug development has been a disincentive to pharmaceuticals. […] In this project we exploit the poly-pharmacology of drugs to discover new indications via phenotypic screening of a panel of 19 well-characterized cell lines derived from solid tumors seen in children and adolescents. The goal is to identify approved drugs with previously unrecognized anticancer properties that has the potential to reveal new mechanisms and biological processes involved in carcinogenesis or drug resistance. We employed a titration-based paradigm (quantitative high-throughput screening or qHTS), where all compounds were tested at multiple concentrations for their effect on cell viability. Concentration-response curves (CRCs) were derived directly from the primary screen, and both potency and efficacy values were used to identify compounds with robust bioactivity profiles. We screened the NIH Chemical Genomics Center (NCGC) Pharmaceutical Collection (NPC) and Mechanism Interrogation Plate (MIPE) small molecule collections of approved and investigational compounds against these cell lines; and measured metabolically active cells after 48 hours of compound treatment as a proxy for cell viability. […] Assay Submitter: Nathalia J. Martinez, National Center for Advancing Translational Sciences, National Institutes of Health, Rockville, MD, USA; email: natalia.martinez@nih.gov Shen, M et al. Quantitative high-throughput phenotypic screening of pediatric cancer cell lines identifies multiple opportunities for drug repurposing. Oncotarget 2017 Dec 19;9(4):4758-4772. PMID 29435139.
# The cells were obtained from University of North Carolina (UNC), Pediatric Preclinical Testing Program (PPT), and Coriell Institute (CI). qHTS cell viability assay: Cells were assayed in growth media at a density of 500-1,000 cells/well. Five microliters of cells were dispensed into 1,536-well, white, solid-bottom, TC-treated plates (Greiner Bio One) using a multidrop dispenser and incubated at 37 degrees C, 5% CO2, under a humidified atmosphere for 5 hours. Twenty-three nanoliters of compounds and controls (neutral control DMSO or positive control bortezomib at final concentration of 2.3 µM) were subsequently transferred by Kalypsys pintool. For primary screens, the MIPE collection was tested at 11-point dilutions (final concentrations range from 0.78 nM to 46 µM) and the NPC collection at 8-point dilutions (final concentrations range from 0.59 nM to 46 µM). Compounds tested in follow-up screens were assayed at 11-point dilutions. Cells were incubated for 48 hours, followed by addition of 3 µL of CellTiter-Glo (Promega). After a 15 min incubation at room temperature, samples were analyzed for luminescence intensity using a ViewLux High-throughput CCD imager equipped with clear filters.
# Potency is the fitted concentration of half-maximal effect.
row,SMILES,Potency
1,Cc1ccc(S(=O)(=O)Nc2cc(Cl)ccc2C(=O)Nc2nc(-c3ccccc3)cs2)cc1,7430 nM (active)
2,CCNC(=O)Nc1ccc2ncc(Nc3ccc(C)cc3)nc2n1,18700 nM (active)
3,CC(=O)OCCN1C(=O)c2c(C)nc3ccc(S(=O)(=O)N4CCOCC4)cc3c2C1=O,inactive
4,CC=C1NC(=O)[C@H]2CSSCCC=C[C@H](CC(=O)N[C@H](C(C)C)C(=O)N2)OC(=O)[C@H](C(C)C)NC1=O,29.6 nM (active)
5,C=CC(=O)Nc1cc2c(Nc3ccc(F)c(Cl)c3)ncnc2cc1C#CC(C)(C)N1CCN(C)CC1,2960 nM (active)
6,O=c1[nH]nc(Sc2ncc([N+](=O)[O-])s2)n1-c1ccc2c(c1)OCCO2,2640 nM (active)
7,Cc1nc2cnc3ccc(C#Cc4cccnc4)cc3c2n1-c1ccc(C(C)(C)C#N)cc1,833 nM (active)
8,Cc1cnc(Nc2ccc(F)cc2Cl)nc1-c1c[nH]c(C(=O)N[C@H](CO)c2cccc(Cl)c2)c1,833 nM (active)
9,CC[C@@H]1C(=O)N(C)c2cnc(Nc3ccc(C(=O)NC4CCN(C)CC4)cc3OC)nc2N1C1CCCC1,148 nM (active)
10,CC(O)C1C(=O)N2C(C(=O)O)=C(SC3CNC(C(=O)N(C)C)C3)C(C)C12 (stereo not given),inactive
11,CCC[C@H](NC(=O)C(C#N)=Cc1cccc(Br)n1)c1ccccc1,8330 nM (active)
12,C=CC(=O)Nc1cccc(Oc2nc(Nc3ccc(N4CCN(C)CC4)cc3OC)ncc2Cl)c1,2350 nM (active)
13,Clc1cccc(-c2nnnn2Cc2cccnc2)c1Cl,inactive
14,O=C(O)CCCc1c[nH]c2ccccc12,18700 nM (active)
15,C[C@@H](Oc1cc(-n2cnc3ccc(CN4CCN(C)CC4)cc32)sc1C(N)=O)c1ccccc1C(F)(F)F,46.9 nM (active)
16,Cc1cc(N2CCOCC2)cc2[nH]c(-c3c(NC[C@@H](O)c4cccc(Cl)c4)cc[nH]c3=O)nc12,590 nM (active)
17,Clc1cccc(-n2nnnc2NCc2ccccc2Oc2ccccn2)c1Cl,inactive
18,Cn1c(=O)n(-c2ccc(C(C)(C)C#N)cc2)c2c3cc(-c4cnc5ccccc5c4)ccc3ncc21,372 nM (active)
19,CN(c1ncccc1CNc1nc(Nc2ccc3c(c2)CC(=O)N3)ncc1C(F)(F)F)S(C)(=O)=O,4690 nM (active)
20,O=c1[nH]c(=O)n(C2CCCO2)cc1F (stereo not given),inactive

row,SMILES,Potency
1,CNC(=O)c1cc(Oc2ccc(NC(=O)Nc3cc(C(C)(C)C)nn3-c3ccc4ncccc4c3)c(F)c2)ccn1,2350 nM (active)
2,Cc1[nH]nc2ccc(-c3cncc(OC[C@@H](N)Cc4ccccc4)c3)cc12,469 nM (active)
3,C#Cc1cccc(Nc2ncnc3cc(OC)c(OCCCCCCC(=O)NO)cc23)c1,148 nM (active)
4,O=C(c1ccc(Nc2nccc(-c3cc4ccccc4s3)n2)cc1)N1CCC(N2CCCC2)CC1,23500 nM (active)
5,CN(C)CCCN=c1c2ccccc2n(C)c2[nH]c(=O)n(C)c(=O)c12,743 nM (active)
6,CC(=O)SC[C@@H](C)C(=O)N1CCC[C@H]1C(=O)N[C@@H](Cc1ccccc1)C(=O)O,inactive
7,CC(C)c1cc(-c2n[nH]c(=O)n2-c2ccc3c(ccn3C)c2)c(O)cc1O,93.5 nM (active)
8,CCCCOc1c(C(=O)c2c(F)cc(C)cc2F)cnc2n[nH]cc12,2350 nM (active)
9,Cc1c(Cn2c(C)nc3c(C(=O)O)cc(N4CCOCC4)cc32)cccc1C(F)(F)F,14800 nM (active)
10,c1cc(-c2cnn3cc(-c4ccc(OCCN5CCCCC5)cc4)cnc23)ccn1,23500 nM (active)
11,COC(=O)C[C@](O)(CCCC(C)(C)O)C(=O)O[C@@H]1C(OC)=C[C@]23CCCN2CCc2cc4c(cc2[C@H]13)OCO4,inactive
12,Cc1nc(N)ncc1-c1nc(N2CCOCC2)c2sc(C(C)(C)O)cc2n1,590 nM (active)
13,COC(=O)Nc1nc2ccc(C(=O)c3ccc(F)cc3)cc2[nH]1,264 nM (active)
14,C[C@]1(CO)CN(c2cc(C(=O)Nc3ccc4c(c3)-c3c(c(C(N)=O)nn3-c3ccc(F)cc3)CC4)c(Cl)cn2)C[C@@]1(C)CO,5900 nM (active)
15,CC(C)(C)c1cc(C(C)(C)C)c(NC(=O)c2c[nH]c3ccccc3c2=O)cc1O,inactive
16,Clc1ccc2ncc(-c3cccc(NC4CNC4)n3)n2c1,1480 nM (active)
17,Cc1ccc(C(=O)Nc2cccc(C(F)(F)F)c2)cc1-c1ccc2nc(NCCN3CCOCC3)ncc2c1,3720 nM (active)
18,NC(=O)c1cccc2cn(-c3ccc([C@@H]4CCCNC4)cc3)nc12,6620 nM (active)
19,NC1(Cc2ccc(Cl)cc2)CCN(c2ncnc3[nH]ccc23)CC1,11800 nM (active)
20,C[C@H]1C[C@@H]2[C@@H]([C@@H](O)C[C@@]3(C)[C@H]2CC[C@]3(O)C(=O)CO)[C@@]2(C)C=CC(=O)C=C12,inactive

# — PubChem BioAssay (NCATS)
